Source: PubChem BioAssay (SRMLSC)
Fluor 339 460: intrinsic fluorescence of library compounds, ex339/em460 – biochemical, MLSMR library, data from DPM-DC assay, artefact control, profiling panel; AID 709; compound autofluorescence, ex339/em460 nm, NADH buffer; active compounds read high; 1 = no-compound wells, NADH background; 5.5% of 65,000 active; fluorescence fold increase at 10 µM;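 active = at 10 µM, mean starting fluorescence two-fold or more over control wells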;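 also: signal is the first read of a kinetic run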
MK inhibit: blocks S. pneumoniae mevalonate kinase | purified MK, PK/LDH-coupled NADH absorbance 340 nm | inhibition, % at 10 µM | 0.48% of 65,000 active;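 active = ranked among the strongest by inhibition in the single 10 µM screen, a fixed top-ranked set picked for dose follow-up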
Abs 340nm: absorbance at 340 nm; compound absorbance at 340 nm, fold over control; fold change at 10 µM; 65,000 tested, under 10 active; AID 708;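 active = at 10 µM dose, initial 340 nm absorbance at least 2 fold that of control wells; inactive = change under 2 fold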;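 also: initial absorbance extrapolated from kinetic A340 decline of NADH oxidation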
DPM-DC inhibit: blocks S. pneumoniae diphosphomevalonate decarboxylase. purified DPM-DC, PK/LDH coupled NADH fluorescence. calls only at 10 µM. 0.49% of 65,000 active. AID 556;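 active = the 320 compounds with the highest percent inhibition in the single-dose primary screen, excluding strongly autofluorescent ones, cut at about 32% in these data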;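 also: kinetic rate of NADH fluorescence loss reporting ADP formed by the decarboxylase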
NADH coupling: inhibitors of enzymes used to reach an NAD/NADH endpoint; coupled PK/LDH NADH assays, four targets; IC50, µM (doses to about 10 µM); 0.02% of 65,000 active; AID 774;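 active = single-dose screening hits from any of four coupled enzyme assays that gave an IC50 when retested across doses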;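 also: the DPM-DC format reads NADH fluorescence rather than 340 nm absorbance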
Spn PMK inh: S. pneumoniae PMK inhibition | purified PMK, PK/LDH-coupled NADH absorbance 340 nm | AID 539 | inhibition, % at 10 µM | 0.49% of 65,000 active;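 active = top-ranked compounds by inhibition in the single 10 µM screen, taking a fixed number of the strongest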
Numbers stand for hits; . = inactive; / = not tested or not shown; + = active, no number. Most compounds without a hit are left out; they make up all but 6.3% or so of the library.

SMILES	Fluor 339 460	MK inhibit	Abs 340nm	DPM-DC inhibit	NADH coupling	Spn PMK inh
Cc1ccc2nc(C(O)C(O)c3nc4ccc(C)cc4[nH]3)[nH]c2c1 (stereo not given)	.	.	.	.	.	.
CCCc1cc(Nc2c(C)n(C)n(-c3ccccc3)c2=O)n2c(nc3ccccc32)c1C#N	.	.	.	.	.	.
Cc1cccc(-c2nc(CS(=O)CC(=O)NC3CCCC3)c(C)o2)c1 (stereo not given)	.	.	.	.	.	.
Cc1ccc2c(c1)c1ncnc(N3CCOCC3)c1n2C	3.76	.	.	/	.	.
COc1ccc(NC(=O)c2oc3ccccc3c2NC(=O)c2ccc(OC)c(OC)c2)c(OC)c1	5	.	.	/	.	.
COC(=O)c1ccc2ccn(CC(=O)NC(C)C)c2c1	2.1	.	.	/	.	.
Cc1cc(C)c2nc(-c3ccccn3)cc(C(=O)Nc3cc(C)on3)c2c1	3.1	.	.	.	.	.
O=S(=O)(c1ccccc1Cl)N1CCCC(c2nc(-c3cccnc3)no2)C1 (stereo not given)	.	.	.	.	.	.
COC(=O)c1ccc(COc2cccc(OC)c2)o1	.	.	.	.	.	.
CCOC(=O)c1c(NC(=O)c2ccco2)sc2c1CCCCC2	2.1	.	.	/	.	.
CCc1cc2c(=O)c(-c3nc4ccccc4n3C)coc2c(CN2CCN(C)CC2)c1O	2.59	.	.	.	.	.
c1nc2sc3c(c2c2nnnn12)CCC3	2.1	.	.	/	.	.
CCCCC(CC)CNC(=O)c1cccs1 (stereo not given)	.	.	.	.	.	.
CCCn1c(C)nc2c(c1=O)c1nc3ccccc3nc1n2CCc1ccccc1	3.1	.	.	/	.	.
COc1ccc(N2CCN(c3ccc(N)cc3C#N)CC2)cc1	.	.	.	.	.	.
Cc1cc(NCCCn2ccnc2)n2c(nc3ccccc32)c1C#N	3.35	.	.	/	.	.
Cc1nc(NC(=O)CSc2ccccc2N)sc1C	.	.	.	.	.	.
COc1ccc(-c2nc(C#N)c(N3CCCCCC3)o2)cc1	2.3	.	.	/	.	.
CCC(C)n1c(-c2cccs2)nc2nc3ccccc3nc21 (stereo not given)	3.94	.	.	/	.	.
COc1ccc(OC)c(NC(=O)c2c(NC(=O)c3ccco3)sc3c2CCC3)c1	2.1	.	.	.	.	.
O=C(CN1C(=O)c2cccc3cccc1c23)N1CCN(c2ccccc2)CC1	.	.	.	.	.	.
Cc1cc(C(=O)NCc2ccccc2)c(=O)[nH]c1C	2.11	.	.	/	.	.
CCCn1cnc2c(c1=O)c1nc3ccccc3nc1n2CCC1=CCCCC1	2.29	.	.	.	.	.
Cc1ccc2[nH]c(=O)c3cc(C(=O)NCCN4CCN(C)CC4)sc3c2c1	2.4	.	.	/	.	.
C=CCn1c(-c2cccs2)nc2nc3ccccc3nc21	.	.	.	/	.	.
SMILES	Fluor 339 460	MK inhibit	Abs 340nm	DPM-DC inhibit	NADH coupling	Spn PMK inh
O=C(Nc1ccccc1C(=O)NCc1ccco1)c1ccco1	.	.	.	.	.	.
Cc1cc2ncn(CCOc3ccccc3C#N)c2cc1C	.	.	.	.	.	.
Cc1ccc(CNC(=O)c2ccccc2NS(C)(=O)=O)cc1	3.96	.	.	/	.	.
NC(=O)c1cnn2c(C(F)(F)F)cc(-c3ccccc3)nc12	2.1	.	.	.	.	.
O=c1c2c([nH]c3ccccc13)C(=C1CCCC1)CC2	2.11	.	.	/	.	.
Cc1nn(-c2ccccc2)c(C)c1NS(=O)(=O)c1ccccc1	.	.	.	.	.	.
O=S(=O)(CC(CN1CCCC1)N1CCCC1)c1ccc2ccccc2c1 (stereo not given)	.	.	.	.	.	.
N#Cc1c2c(c(NCCN3CCOCC3)n3c1nc1ccccc13)CCCC2	.	.	.	.	.	.
CCOc1cccc2cc(-c3cn4cc(C)ccc4n3)c(=O)oc12	5	.	.	/	.	.
C=CCn1cnc2c(c1=O)c1nc3ccccc3nc1n2/N=C/c1cc(OC)c(OC)c(OC)c1	.	.	.	.	.	.
O=C(Nc1ccc(-c2nc3ccccc3o2)cc1)C1CCCO1 (stereo not given)	2.1	.	.	.	.	.
Cc1cccc(-c2nc(C#N)c(NC3CCCCC3)o2)c1	2.1	.	.	.	.	.
COC(=O)c1cc(NCc2ccc3c(c2)OCO3)ccc1N1CCOCC1	.	.	.	.	.	.
COc1ccc(CNc2oc(-c3cccc4ccccc34)nc2C#N)cc1	3	.	.	/	.	.
CCOC(=O)C1CCN(S(=O)(=O)c2cccc(-c3cn4cccnc4n3)c2)CC1	2.1	.	.	/	.	.
COC(=O)c1cc(=O)nc2sc(-c3cccs3)nn12	2.74	.	.	/	.	.
CCOC(=O)c1sc2nc3c(cc2c1N)COC(C)(C)C3	.	.	.	.	.	.
CCN1CCN(CCCNC(=O)c2cc3cc4ccc(OC)cc4nc3o2)CC1	5.2	.	.	/	.	.
S=C(NCC1CCCO1)n1nnc2ccccc21 (stereo not given)	.	.	.	.	.	.
c1c2c(cc3sc(N4CCCCC4)nc13)OCO2	.	.	.	.	.	.
O=C(Nc1ccc(Cl)cc1)Nc1ccccc1C(=O)NCc1ccco1	2.1	.	.	.	.	.
CCn1c(=O)c2cc(C(=O)Nc3cc(C)on3)sc2c2ccccc21	2.2	.	.	/	.	.
CCOC(=O)c1c(C)n(OCc2ccccc2)c2ccc3nonc3c12	2.2	.	.	/	.	.
CC1(C)CC(NC(=O)C23CCC(C)(C(=O)C2)C3(C)C)CC(C)(C)N1 (stereo not given)	.	.	.	.	.	.
CCN(CC)C(=O)C(C)OC(=O)c1ccc(O)cc1 (stereo not given)	.	.	.	.	.	.
Cc1c(C(=O)OCC(C)(C)CN(C)C)oc2ccccc12	.	.	.	+	.	.
COc1cc(OC)c2c(C)cc(=O)oc2c1	3.75	.	.	/	.	.
O=C(Nc1nnc(-c2cccs2)o1)c1cccc(C(F)(F)F)c1	.	.	.	.	.	.
COc1ccc2[nH]c(=O)c(CN(CC3CCCO3)C(=O)Nc3ccccc3OC)cc2c1 (stereo not given)	2.5	.	.	.	.	.
CC(=O)c1c(C(C)=O)c(C)n(NC(=O)c2ccncc2)c1C	.	.	.	.	.	.
